Test results reported in PubChem BioAssay (NCATS).
Several values for one entry are separate records, joined by “and”; a condition that tells them apart may be missing. Identical values can stand only once. Records with an inconclusive call do not appear. Activity calls are given as the source filed them. Calls follow the shape of the dose curve; as a rule, active = well fitted curve in the direction sought with a large enough effect; inconclusive = small, poorly fitted or top-dose-only effect, or another doubt; inactive = no such curve, though single readings can be large; an effect the other way counts as inactive or inconclusive.

Columns and labels:
[1] = qHTS of pediatric cancer cell lines to identify multiple opportunities for drug repurposing: Primary screen for Rh30 cells (AID 1347107); also: series mostly up to about 46 µM; nearly all actives have a fitted effect of over 75% in size
How it was run: (§1)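 Cells (500-1,000/well) rested 5 h, then received compounds for 48 h; metabolically active cells were measured by CellTiter-Glo luminescence. Final concentrations spanned up to 46 µM (MIPE, 11-point) or 0.59 nM-46 µM (NPC, 8-point) in primary screens, 11-point in follow-ups.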

[2] = qHTS of pediatric cancer cell lines to identify multiple opportunities for drug repurposing: Primary screen for Rh41 cells (AID 1347108); also: nearly all actives have a fitted effect of over 70% in size; also: potency is read from the fitted curve at half-maximal effect
How it was run: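 Cells seeded at 500-1,000 cells/well in growth media, rested 5 hours at 37 degrees C, 5% CO2, then dosed; MIPE compounds at 11-point (from 0.78 nM) and NPC at 8-point (from 0.59 nM) final concentrations. Viability by CellTiter-Glo luminescence after 48 hours.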

[3] = biological target: N-terminal Xaa-Pro-Lys N-methyltransferase 1 (Homo sapiens) (UniProt Q9BV86); assay: qHTS Assay for Inhibitors of N-terminal methyltransferase 1 (NTMT1): LOPAC validation of the NTMT1 SAHH-coupled ThioGlo3 Assay (AID 1347143);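 also: SAH from peptide methylation measured as thiol fluorescence via SAHH coupling and ThioGlo3; nearly all actives have a fitted effect of over 70% in size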; also: potency is read from the fitted curve at half-maximal effect
How it was run: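 NTMT1 125nM + cpds (various conc.), 1 min RT; add SAM 100uM/SAHH 10uM/ThioGlo3 15uM (addition mix). SAHH-coupled thiol detection, Ex340/Em450, t0 and 30 min RT; signal normalized to background. LOPAC 1280-cpd pilot.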

[4] = qHTS of pediatric cancer cell lines to identify multiple opportunities for drug repurposing: Confirmatory screen for NB1643 cells (AID 1347109); also: potency is read from the fitted curve at half-maximal effect; nearly all actives have a fitted effect of over 45% in size
How it was run: as §1

[5] = qHTS of pediatric cancer cell lines to identify multiple opportunities for drug repurposing: Confirmatory screen for A673 cells (AID 1347110);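 also: potency is read from the fitted curve at half-maximal effect; cells exposed to compound for 48 h before the viability read; nearly all actives have a fitted effect of over 65% in size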
How it was run: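 A673 cells at 500-1,000 cells/well were dosed 5 h after plating, in dilution series up to 46 uM final; primary runs used 8 or 11 points and confirmatory runs used 11 points. Viability was read by CellTiter-Glo luminescence after 48 h, against DMSO and 2.3 uM bortezomib controls.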

[6] = qHTS of pediatric cancer cell lines to identify multiple opportunities for drug repurposing: Confirmatory screen for SK-N-MC cells (AID 1347111);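 also: potency is read from the fitted curve at half-maximal effect; cells exposed to compound for 48 h before the readout; nearly all actives have a fitted effect of over 70% in size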
How it was run: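 Seed 500-1,000 cells/well; rest 5 h at 37 degrees C. Pin-transfer compounds, 11-point titration. Incubate 48 h. Add CellTiter-Glo, 15 min RT, read luminescence.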

[7] = qHTS of pediatric cancer cell lines to identify multiple opportunities for drug repurposing: Confirmatory screen for BT-12 cells (AID 1347112);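 also: potency is read from the fitted curve at half-maximal effect; viability read after 48 h of compound exposure; nearly all actives have a fitted effect of over 55% in size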
How it was run: as §1

[8] = qHTS of pediatric cancer cell lines to identify multiple opportunities for drug repurposing: Confirmatory screen for LAN-5 cells (AID 1347113); also: potency is read from the fitted curve at half-maximal effect; nearly all actives have a fitted effect of over 65% in size
How it was run: as §1

[9] = qHTS of pediatric cancer cell lines to identify multiple opportunities for drug repurposing: Confirmatory screen for NB-EBc1 cells (AID 1347115);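 also: potency is read from the fitted curve at half-maximal effect; cells exposed to compound for 48 h before the viability read; nearly all actives have a fitted effect of over 45% in size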
How it was run: as §1

[10] = qHTS of pediatric cancer cell lines to identify multiple opportunities for drug repurposing: Confirmatory screen for SJ-GBM2 cells (AID 1347116); also: potency is read from the fitted curve at half-maximal effect; nearly all actives have a fitted effect of over 60% in size
How it was run: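 Viability measured as metabolically active cells via CellTiter-Glo luminescence following 48 hours of compound exposure, 11-point dilutions in confirmatory testing. 500-1,000 cells/well plated 5 hours before dosing; controls were DMSO and 2.3 µM bortezomib.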

[11] = qHTS of pediatric cancer cell lines to identify multiple opportunities for drug repurposing: Confirmatory screen for BT-37 cells (AID 1347117); also: potency is read from the fitted curve at half-maximal effect; nearly all actives have a fitted effect of over 55% in size
How it was run: as §1

[12] = qHTS of pediatric cancer cell lines to identify multiple opportunities for drug repurposing: Confirmatory screen for MG 63 (6-TG R) cells (AID 1347119); also: potency is read from the fitted curve at half-maximal effect; nearly all actives have a fitted effect of over 55% in size
How it was run: as §1

[13] = qHTS of pediatric cancer cell lines to identify multiple opportunities for drug repurposing: Confirmatory screen for control Hh wild type fibroblast cells (AID 1347121); also: nearly all actives have a fitted effect of over 70% in size
How it was run: as §1

[14] = qHTS of pediatric cancer cell lines to identify multiple opportunities for drug repurposing: Confirmatory screen for U-2 OS cells (AID 1347122); also: potency is read from the fitted curve at half-maximal effect; nearly all actives have a fitted effect of over 65% in size
How it was run: as §1

[15] = qHTS of pediatric cancer cell lines to identify multiple opportunities for drug repurposing: Confirmatory screen for Rh41 cells (AID 1347123);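 also: potency is read from the fitted curve at half-maximal effect; 48 h compound exposure; nearly all actives have a fitted effect of over 60% in size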
How it was run: as §1

[16] = qHTS of pediatric cancer cell lines to identify multiple opportunities for drug repurposing: Confirmatory screen for Rh18 cells (AID 1347125); also: potency is read from the fitted curve at half-maximal effect; nearly all actives have a fitted effect of over 55% in size
How it was run: as §1

[17] = qHTS of pediatric cancer cell lines to identify multiple opportunities for drug repurposing: Confirmatory screen for Rh30 cells (AID 1347126)
How it was run: as §1

[18] = qHTS of pediatric cancer cell lines to identify multiple opportunities for drug repurposing: Confirmatory screen for OHS-50 cells (AID 1347128)
How it was run: as §1

[19] = qHTS of pediatric cancer cell lines to identify multiple opportunities for drug repurposing: Confirmatory screen for SK-N-SH cells (AID 1347129);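 also: potency is read from the fitted curve at half-maximal effect; cells exposed to compound for 48 h before viability read; nearly all actives have a fitted effect of over 60% in size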
How it was run: as §1

Furin (Homo sapiens) = Furin (Homo sapiens) (UniProt P09958); assay: Furin counterscreen qHTS for Zika virus inhibitors (AID 1347149); also: nearly all actives have a fitted effect of over 70% in size; also: potency is read from the fitted curve at half-maximal effect
How it was run: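 Counterscreen measures cleavage of 2 microM BOC-RVRR-AMC, below its ~15 microM Km, by 5 nM full-length human furin at pH 7.0 after a 15-min compound preincubation. Inhibition derives from the 15-min fluorescence increase at 37C.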

Measured: Potency

Chain of Furin (Homo sapiens) (P09958 whole entry, looked up): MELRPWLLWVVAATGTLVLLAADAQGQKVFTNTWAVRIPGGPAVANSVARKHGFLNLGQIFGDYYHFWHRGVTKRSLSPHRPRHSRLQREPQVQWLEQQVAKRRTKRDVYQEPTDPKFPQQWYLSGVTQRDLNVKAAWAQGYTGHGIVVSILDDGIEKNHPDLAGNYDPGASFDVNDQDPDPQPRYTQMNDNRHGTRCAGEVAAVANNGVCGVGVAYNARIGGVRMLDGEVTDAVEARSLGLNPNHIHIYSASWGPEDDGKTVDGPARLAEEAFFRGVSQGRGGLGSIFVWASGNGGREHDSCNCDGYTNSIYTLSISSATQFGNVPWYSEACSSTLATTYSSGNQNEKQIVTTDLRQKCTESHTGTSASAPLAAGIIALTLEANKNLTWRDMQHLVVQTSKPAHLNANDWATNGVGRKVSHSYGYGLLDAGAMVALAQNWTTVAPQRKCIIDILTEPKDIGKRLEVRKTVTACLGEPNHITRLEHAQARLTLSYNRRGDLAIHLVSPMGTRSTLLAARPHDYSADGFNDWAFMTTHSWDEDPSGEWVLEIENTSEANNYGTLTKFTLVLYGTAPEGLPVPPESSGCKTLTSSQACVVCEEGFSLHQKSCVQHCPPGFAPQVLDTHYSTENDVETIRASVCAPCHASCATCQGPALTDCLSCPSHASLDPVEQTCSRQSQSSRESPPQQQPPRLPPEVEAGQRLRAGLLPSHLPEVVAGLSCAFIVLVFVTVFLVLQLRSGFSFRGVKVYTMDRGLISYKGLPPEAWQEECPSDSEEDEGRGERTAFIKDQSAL
Chain of N-terminal Xaa-Pro-Lys N-methyltransferase 1 (Homo sapiens) (Q9BV86 whole entry, looked up): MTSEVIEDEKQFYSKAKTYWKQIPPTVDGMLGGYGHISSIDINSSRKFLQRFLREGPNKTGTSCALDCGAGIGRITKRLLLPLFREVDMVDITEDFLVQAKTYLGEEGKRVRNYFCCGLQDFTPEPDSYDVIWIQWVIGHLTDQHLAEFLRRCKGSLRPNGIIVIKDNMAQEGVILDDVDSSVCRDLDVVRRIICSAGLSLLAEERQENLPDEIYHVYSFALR

CN1C2CCC1CC(OC(=O)C(CO)c1ccccc1)C2 (stereo not drawn)
inactive: [1] | [2] | [3]

N[C@@H](Cc1c[nH]c2ccc(O)cc12)C(=O)O
inactive: [1] | [2]
active: [3] 50100 nM

CC[C@@]1(O)C(=O)OCc2c1cc1n(c2=O)Cc2cc3c(CN(C)C)c(O)ccc3nc2-1
inactive: [13]
active: [2] 2.11 µM and 2.64 µM | [4] 329 nM | [5] 131 nM | [6] 46.5 nM | [7] 3690 nM | [8] 185 nM | [9] 92.8 nM | [10] 1310 nM | [11] 117 nM | [12] 329 nM | [14] 10400 nM | [15] 3690 nM | [16] 5220 nM | [17] 2930 nM | [18] 329 nM | [19] 6620 nM

O=C(c1ccc(F)cc1)C1CCN(CCn2c(=O)[nH]c3ccccc3c2=O)CC1
inactive: [1] | [2] | Furin (Homo sapiens)

COc1cc2nc(N3CCN(C(=O)c4ccco4)CC3)nc(N)c2cc1OC
inactive: [1] | [2]
active: [3] 28200 nM | Furin (Homo sapiens) 14900 nM

CN(C)C(=O)C(CCN1CCC(O)(c2ccc(Cl)cc2)CC1)(c1ccccc1)c1ccccc1
inactive: [3]
active: [2] 18.7 µM and 16.8 µM

C[C@H]1c2cccc(O)c2C(O)=C2C(=O)[C@]3(O)C(O)=C(C(N)=O)C(=O)[C@@H](N(C)C)[C@@H]3[C@@H](O)[C@@H]21
inactive: [1] | [2] | Furin (Homo sapiens)

Cc1cc(C(C)(C)C)cc(C)c1CC1=NCCN1
inactive: [1] | [2] | [3]
